Our source for the growth values is PubChem BioAssay (NCI).

Holding throughout (assay): NCI-60 one-dose screen, 48 h (100 = growth as untreated, 0 = no growth, -100 = all killed)
What all share (settings): 10 µM

Experiment [1] has as its system NCI-H23 lung.
The test system of experiment [2] is NCI-H226 lung.
Experiment [3] deals with NCI-H322M lung.
For experiment [4], the system named is HOP-62 NSCLC.
The test system of experiment [5] is HOP-92 NSCLC.
In experiment [6] the test system is A549/ATCC NSCLC.
Experiment [7] has as its system 786-0 renal.
In experiment [8] the test system is COLO 205 colon.
For experiment [9], the system named is DU-145 prostate.
Experiment [10] deals with K-562 leukemia.
Experiment [11] concerns MALME-3M melanoma.
Experiment [12] deals with MDA-MB-231 breast.
The test system of experiment [13] is SF-268 CNS.
Experiment [14] has as its system SF-295 CNS.
The test system of experiment [15] is SF-539 CNS.
The subject of experiment [16] is UACC-257 melanoma.
Experiment [17] has as its system M14 melanoma.
The test system of experiment [18] is NCI-H522 lung.
The subject of experiment [19] is RXF 393 renal.

This is part of a sample that, as a whole, favours compounds with a hit. Of some 83,000 tested, about 20% had one in any assay.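 Testing used 96-well plates and a 48-hour single-concentration exposure. Example: -40 means 40% of the starting cells died.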 Values without a mark were called inactive. Active and inactive are the calls of the source. Rule for the calls: active = growth percent below 10; inactive = the rest.

For `[2H]C([2H])([2H])Oc1ccc2ncc(C#Cc3cncc(C(=O)Nc4ccc(CN5CCN(C)CC5)c(C(F)(F)F)c4)c3)n2n1`, the growth in experiment [1] was -80.5% (active); in experiment [2], -65.8% (active); in experiment [3] it was -98.9% (active); in experiment [4], -41% (active); in [5], -66.6% (active); in experiment [6], -33% (active). For the same compound, the growth in [7] is -28.6% (active); in experiment [8], -62.2% (active); in experiment [9], -98.8% (active); in [10], 1.31% (active); in experiment [11], -81.1% (active); in experiment [12], -90.5% (active). Moreover, the growth in experiment [13] was -42.8% (active); in experiment [14] it was -77% (active); in experiment [15], -90.2% (active); in experiment [16], -65.9% (active); in [17], -61.9% (active).

On to `O=C(CSc1nnc(-c2c[nH]c3ccccc23)n1-c1ccccc1)c1ccc(Br)cc1`, for which the growth was 54% in experiment [1]; 39.1% in experiment [2]; 45.7% in experiment [3]; 73.6% in experiment [4]; 28.1% in [5]; 46.3% in experiment [18]. Moreover, the growth was 29.9% in [6]; 82.4% in experiment [7]; 13.5% in experiment [8]; 58.5% in [9]; 82% in experiment [10]; 71% in [11]. Also, the growth is 66% in [12]; 49.1% in [13]; 33.7% in experiment [14]; 62% in [15]; 52.6% in experiment [16]; 51% in experiment [17].

On to `COc1cnc2c(c1)C(=O)c1c-2n(CCCNC(C)C)c(=O)c2cc(OC)c(OC)cc12`, for which the growth in experiment [1] was 26.9%; in [2], 41.4%; in [3], 46.5%; in experiment [4] it was 16.7%; in experiment [5], 60.9%; in [18], 41.3%. Moreover, the growth in experiment [6] was 46.6%; in [7], 22.9%; in experiment [8] it was 39.2%; in experiment [9] it was 16.4%; in experiment [10] it was 5.04% (active); in experiment [11], 88.7%. Also, the growth in experiment [12] is 23.1%; in [13], 41.8%; in experiment [14], 13.3%; in experiment [15], -63% (active); in experiment [16], 90.1%; in [17], 45.3%.

`COc1ccc(/C=C/C(=O)c2ccc(N3CCN(C)CC3)cc2)c(C(F)(F)F)c1`: the growth was 28.2% in experiment [1]; 46.4% in [2]; 76.5% in [3]; 79.6% in experiment [4]; 46.8% in [5]; 52.8% in experiment [18]. In addition, the growth was 48.4% in [6]; 41.6% in [7]; -64.6% (active) in [8]; 41.3% in experiment [9]; 2.66% (active) in experiment [10]; 45.2% in [11]. The growth was 37.4% in [12]; 70.8% in [13]; 18.4% in [14]; 14.6% in [15]; 63.3% in experiment [16]; 38.3% in experiment [17].

Consider `CCOC(=O)C(Cc1ccccc1)N1C(=O)/C(=C/N2N=C(c3ccc(OC)cc3)CC2c2ccc3ccccc3c2)SC1=S` (stereo unspecified), for which the growth is -55.5% (active) in experiment [1]; -41.8% (active) in experiment [2]; 18.2% in experiment [3]; -54.8% (active) in experiment [4]; -8.32% (active) in experiment [5]; 1.04% (active) in experiment [18]. The growth in [6] is 21.7%; in experiment [7] it was 13.8%; in experiment [9], 30.7%; in experiment [10] it was 11.9%; in experiment [11], -27.2% (active); in experiment [12], 3.55% (active). Moreover, the growth in experiment [13] was 30.2%; in [14], -78.2% (active); in experiment [15] it was -27.2% (active); in experiment [16] it was 1.02% (active); in experiment [17], 7.24% (active).

For the compound `C#Cc1ccc(S(=O)(=O)Nc2cccc(-c3csc(NC(C)=O)n3)c2)cc1`, the growth in [1] was 65.2%; in experiment [2] it was 71.8%; in [3] it was 98.9%; in experiment [4], 84.6%; in [5], 42.5%; in experiment [18] it was 56.4%. Further, the growth in [6] was 62.8%; in experiment [7], 88.2%; in [8] it was 88.3%; in experiment [9], 82.6%; in [11] it was 78.7%; in [12], 84.5%. Moreover, the growth in experiment [19] is 88.4%; in [13], 87.3%; in [14], 66.1%; in [15], 90.3%; in experiment [16] it was 80%; in [17] it was 92.4%.

Consider `C#CCNC(=O)[C@]12CCC(C)(C)C[C@H]1C1=CC[C@@H]3[C@@](C)(CCC#N)[C@H](C(=C)C)CC[C@@]3(C)[C@]1(C)CC2`, for which the growth in [1] is 58.2%; in [2], 76.5%; in experiment [3] it was 77.1%; in [4], 68.5%; in experiment [5], 26.4%; in experiment [18] it was 64.5%. The growth is 40.1% in experiment [6]; 74.6% in experiment [7]; 68% in experiment [8]; 91.4% in experiment [9]; 75.9% in [11]; 39.6% in [12]. Further, the growth in experiment [19] was 66.8%; in experiment [13], 86.2%; in [14], 38.2%; in experiment [15], 83.4%; in [16], 54.4%; in experiment [17] it was 76.3%.

Consider `O=C(NO)c1ccc(CN2CCN(c3nc(-c4ccccc4)c4ccccc4n3)CC2)cc1`, for which the growth in experiment [1] is -5.08% (active); in [2], 3.26% (active); in [3], 23.6%; in experiment [4], 2.94% (active); in experiment [5], 37%; in experiment [6], 1.35% (active). Also, the growth in experiment [7] was 14%; in experiment [8] it was 6.97% (active); in experiment [9] it was 23.1%; in [10] it was 11.4%; in experiment [11] it was 11.2%; in [12], 35%. The growth in [13] is 26.5%; in experiment [14] it was -11.7% (active); in [15] it was -23.8% (active); in experiment [16] it was 43.3%; in experiment [17], 5.75% (active).
